The text below walks through data of PubChem BioAssay (NCI).

Compounds without any hit were thinned out: in the full panel of roughly 79,000, 15% have a hit. A number with no mark means an inactive call. Calls of active or inactive are those of the source. Cut-off read from the data, not from the text of the source: active = growth inhibition above about 70%; inactive = the rest.

A short description of test [1]: NCI Yeast Anticancer Drug Screen. Data for the rad50 strain (AID 155).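 Note: 0% = growth of vehicle-only cultures of the same strain.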 The following applies: S. cerevisiae rad50 strain growth inhibition, active compounds read high. The gist of the method:
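Relative growth inhibition (compound vs vehicle) was measured in yeast with a defined repair-gene alteration.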

Test [2] in a line: NCI Yeast Anticancer Drug Screen. Data for the mec2-1 strain (AID 157). The following applies: S. cerevisiae mec2-1 strain, active compounds read high. The method, boiled down:
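Readout is yeast growth inhibition, normalised to vehicle-treated controls, in the mec2-1 strain exposed to compound.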

The nature of test [3]: NCI Yeast Anticancer Drug Screen. Data for the sgs1 mgt1 strain (AID 161).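 Note: 0% = growth of cultures given vehicle only.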 The following applies: S. cerevisiae sgs1 mgt1 strain, active compounds read high. The method, boiled down: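 Compounds are added to genetically altered yeast, and growth is compared with cultures given vehicle alone to give percent inhibition.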
Test [4] is described as follows: NCI Yeast Anticancer Drug Screen. Data for the cln2 rad14 strain (AID 165).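 Note: 0% = growth equal to vehicle treated cultures.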 The note with it: S. cerevisiae cln2 rad14 strain, active compounds read high. The method, boiled down: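 Relative to vehicle controls, growth inhibition of compound-treated cln2 rad14 yeast was recorded.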
A short description of test [5]: NCI Yeast Anticancer Drug Screen. Data for the bub3 strain (AID 167). The following applies: S. cerevisiae bub3 mutant strain, active compounds read high. The gist of the method:
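Screening used yeast with an engineered genetic alteration affecting cell cycle control. Compound-exposed cultures were compared with vehicle cultures, and reduced growth was taken as inhibition.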

Test [6] is described as follows: NCI Yeast Anticancer Drug Screen. Data for the mlh1 rad18 strain (AID 175). The note with it: S. cerevisiae mlh1 rad18 strain growth inhibition, active compounds read high. The gist of the method:
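Test agents were incubated with a yeast strain of defined genotype (DNA damage repair defect). Inhibition of growth was derived by comparison with vehicle-exposed cultures.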

[7] abbreviates: at 5.0 µM (retest, dose inferred, filed as 0.5).
The mark [8] stands for this setting: at 50.0 µM (retest, dose inferred, filed as 5.0).

Take `Cc1c(Cl)cccc1NC(=O)/C(Cl)=C(\Cl)C(=O)O`: the growth inhibition in test [1] (setting [7]) was -1%; in test [1] (setting [8]), 33%; in test [1] (at 50.0 µM), 99.5% (active); in test [2] (setting [7]), -1%; in test [2] (setting [8]), 41%; in test [2] (at 50.0 µM), 99.8% (active). For the same compound, the growth inhibition in test [3] (setting [7]) is 1%; in test [3] (setting [8]) it was 74% (active); in test [3] (at 50.0 µM), 99.7% (active); in test [4] (setting [7]), 1%; in test [4] (setting [8]) it was 3%; in test [4] (at 50.0 µM) it was 99.3% (active). The growth inhibition in test [5] (setting [7]) is -3%; in test [5] (setting [8]) it was 18%; in test [5] (at 50.0 µM) it was 99.7% (active); in test [6] (setting [7]), -6%; in test [6] (setting [8]), 39%; in test [6] (at 50.0 µM), 99.5% (active).

`CC(C)c1ccc2c(c1)CCC1C(C)(C(=O)O)CCCC21C` (configuration not stated): the growth inhibition was 11% in test [1] (setting [7]); 97% (active) in test [1] (setting [8]); 95.1% (active) in test [1] (at 50.0 µM); 8% in test [2] (setting [7]); 97% (active) in test [2] (setting [8]); 98.3% (active) in test [2] (at 50.0 µM). The growth inhibition in test [3] (setting [7]) was 16%; in test [3] (setting [8]), -15%; in test [3] (at 50.0 µM), 98% (active); in test [4] (setting [7]) it was 8%; in test [4] (setting [8]), 98% (active); in test [4] (at 50.0 µM), 96.9% (active). For the same compound, the growth inhibition is -9% in test [5] (setting [7]); 97% (active) in test [5] (setting [8]); 97.8% (active) in test [5] (at 50.0 µM); 16% in test [6] (setting [7]); 97% (active) in test [6] (setting [8]); 97.5% (active) in test [6] (at 50.0 µM).

Regarding `NC(=O)C(CCc1cccc2ccccc12)c1ccccc1` (configuration not stated), the growth inhibition in test [1] (setting [7]) is 6%; in test [1] (setting [8]) it was 14%; in test [1] (at 50.0 µM) it was 98.8% (active); in test [2] (setting [7]) it was -10%; in test [2] (setting [8]) it was -6%; in test [2] (at 50.0 µM) it was 94.5% (active). For the same compound, the growth inhibition is -6% in test [3] (setting [7]); 24% in test [3] (setting [8]); 36.3% in test [3] (at 50.0 µM); -5% in test [4] (setting [7]); -3% in test [4] (setting [8]); 62.5% in test [4] (at 50.0 µM). Further, the growth inhibition in test [5] (setting [7]) was -2%; in test [5] (setting [8]), 12%; in test [5] (at 50.0 µM) it was 95.8% (active); in test [6] (setting [7]) it was -8%; in test [6] (setting [8]) it was 14%; in test [6] (at 50.0 µM), 98.4% (active).

With `O=C(/C=C/c1ccccc1)c1cc2c(cc1O)OCO2`, the growth inhibition in test [1] (setting [7]) was -6%; in test [1] (setting [8]), 17%; in test [1] (at 50.0 µM), 29.6%; in test [2] (setting [7]) it was -5%; in test [2] (setting [8]), 3%; in test [2] (at 50.0 µM), -3.2%. Further, the growth inhibition in test [3] (setting [7]) was -16%; in test [3] (setting [8]), 9%; in test [3] (at 50.0 µM) it was 22.9%; in test [4] (setting [7]) it was 2%; in test [4] (setting [8]), 31%; in test [4] (at 50.0 µM) it was 13.8%. In addition, the growth inhibition is 3% in test [5] (setting [7]); 37% in test [5] (setting [8]); 18.8% in test [5] (at 50.0 µM); -16% in test [6] (setting [7]); -1% in test [6] (setting [8]); 31.5% in test [6] (at 50.0 µM).

Turning to `O=C(OCc1ccccc1CN1CCOCC1)c1ccc(Br)cc1`, the growth inhibition in test [1] (setting [7]) was -30%; in test [1] (setting [8]), 29%; in test [1] (at 50.0 µM), 77.3% (active); in test [2] (setting [7]), -2%; in test [2] (setting [8]) it was -2%; in test [2] (at 50.0 µM), 74.5% (active). In addition, the growth inhibition in test [3] (setting [7]) was -2%; in test [3] (setting [8]), 77% (active); in test [3] (at 50.0 µM), 93.7% (active); in test [4] (setting [7]) it was -1%; in test [4] (setting [8]) it was -7%; in test [4] (at 50.0 µM) it was 51.9%. The growth inhibition was 2% in test [5] (setting [7]); 41% in test [5] (setting [8]); 92.1% (active) in test [5] (at 50.0 µM); 4% in test [6] (setting [7]); 36% in test [6] (setting [8]); 76.1% (active) in test [6] (at 50.0 µM).

With `Cc1cc(OC(=O)CCl)ccc1C(C)(C)C`, the growth inhibition in test [1] (setting [7]) was 1%; in test [1] (setting [8]) it was 12%; in test [1] (at 50.0 µM) it was 56.4%; in test [2] (setting [7]) it was 2%; in test [2] (setting [8]), 13%; in test [2] (at 50.0 µM) it was 40.5%. Further, the growth inhibition in test [3] (setting [7]) is 0%; in test [3] (setting [8]), 1%; in test [3] (at 50.0 µM), 56.4%; in test [4] (setting [7]), 5%; in test [4] (setting [8]), 5%; in test [4] (at 50.0 µM), 5.5%. In addition, the growth inhibition in test [5] (setting [7]) is 0%; in test [5] (setting [8]), 5%; in test [5] (at 50.0 µM), 30.5%; in test [6] (setting [7]) it was 2%; in test [6] (setting [8]), 18%; in test [6] (at 50.0 µM), 84.6% (active).

As for `CCCCCCCSCc1nc2ccccc2c(C)[n+]1[O-]`, the growth inhibition was 2% in test [1] (setting [7]); 99% (active) in test [1] (setting [8]); 96.7% (active) in test [1] (at 50.0 µM); 3% in test [2] (setting [7]); 98% (active) in test [2] (setting [8]); 95.8% (active) in test [2] (at 50.0 µM). In addition, the growth inhibition is 0% in test [3] (setting [7]); 98% (active) in test [3] (setting [8]); 95.8% (active) in test [3] (at 50.0 µM); -3% in test [4] (setting [7]); 98% (active) in test [4] (setting [8]); 94.8% (active) in test [4] (at 50.0 µM). Besides, the growth inhibition was -2% in test [5] (setting [7]); 99% (active) in test [5] (setting [8]); 98% (active) in test [5] (at 50.0 µM); 3% in test [6] (setting [7]); 98% (active) in test [6] (setting [8]); 97.5% (active) in test [6] (at 50.0 µM).

`CC(=O)OC[C@@]1(C)[C@@H]2CC[C@]3(C)[C@H](C(=O)C=C4[C@@H]5CC(C)(C)CC[C@]5(C(=O)O)CC[C@]43C)[C@@]2(C)CC[C@@H]1OC(C)=O`: the growth inhibition is 23% in test [1] (setting [7]); 84% (active) in test [1] (setting [8]); 43.1% in test [1] (at 50.0 µM); 23% in test [2] (setting [7]); 88% (active) in test [2] (setting [8]); 94.2% (active) in test [2] (at 50.0 µM). The growth inhibition in test [3] (setting [7]) is 28%; in test [3] (setting [8]) it was 88% (active); in test [3] (at 50.0 µM), 92.8% (active); in test [4] (setting [7]), 39%; in test [4] (setting [8]), 93% (active); in test [4] (at 50.0 µM), 95.7% (active). Further, the growth inhibition in test [5] (setting [7]) is 9%; in test [5] (setting [8]) it was 91% (active); in test [5] (at 50.0 µM) it was 92.7% (active); in test [6] (setting [7]), 29%; in test [6] (setting [8]), 88% (active); in test [6] (at 50.0 µM) it was 95.6% (active).

Consider `CN1CCCN(C)C1c1cc([N+](=O)[O-])ccc1O`, for which the growth inhibition in test [1] (setting [7]) is 25%; in test [1] (setting [8]), 95% (active); in test [1] (at 50.0 µM) it was 49.5%; in test [2] (setting [7]), 3%; in test [2] (setting [8]), 92% (active); in test [2] (at 50.0 µM) it was 98.2% (active). Besides, the growth inhibition in test [3] (setting [7]) is 7%; in test [3] (setting [8]) it was 96% (active); in test [3] (at 50.0 µM) it was 97.7% (active); in test [4] (setting [7]), 11%; in test [4] (setting [8]), 93% (active); in test [4] (at 50.0 µM), 87.3% (active). Further, the growth inhibition in test [5] (setting [7]) is -6%; in test [5] (setting [8]), 95% (active); in test [5] (at 50.0 µM) it was 96.8% (active); in test [6] (setting [7]), 7%; in test [6] (setting [8]), 99% (active); in test [6] (at 50.0 µM), 98.9% (active).
